# KLF5 inh = kruppel-like factor 5 inhibition; DLD-1 KLF5 promoter-luciferase reporter, luminescence; inhibition, % at 5 µM; 290,000 tested, 0.23% active;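 active = inhibition above a per-plate limit of that plate's mean compound inhibition plus 3 SD, cut at about 60% in these data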;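 also: 0% = DMSO wells and 100% = LY294002 at 200 µM; higher means less KLF5 promoter-driven luciferase light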
# Ba/F3 V617F tox = reduce viability of Ba/F3 cells dependent on JAK2V617F. Ba/F3 EpoR-JAK2V617F viability, ATP luminescence. inhibition, % at 5.6 µM. 220,000 tested, 1.1% active. AID 1446;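 active = inhibition above the campaign mean plus 3 SD over all tested compounds, cut at about 24% in these data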;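 also: cytokine-independent growth of Ba/F3 cells driven by EpoR plus mutant JAK2; 0% = DMSO-treated cells and 100% = JAK inhibitor I control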
# APP 5UTR inh = APP translation inhibition; SH-SY5Y APP 5'UTR-luciferase reporter, luminescence; inhibition, % at 2 µM; 190,000 tested, 0.82% active; AID 1285;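 active = inhibition above a set limit, derived from the sample mean plus 3 SD, cut at about 45% in these data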
# BaF3 parental = parental Ba/F3 viability inhibition as JAK2V617F counter-screen; CellTiter-Glo ATP luminescence; AID 1486; inhibition, % at 5.6 µM; 220,000 tested, 1.1% active;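 active = inhibition above a per-campaign cutoff, the mean inhibition of all tested compounds plus 3 SD, cut at about 27% in these data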;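 also: 0% = DMSO wells and 100% = JAK Inhibitor I control wells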
# IEC-6 cytotox = counter-screen for KLF5 inhibitors: cytotoxicity in IEC-6 cells. IEC-6 cytotoxicity, luminescence viability. inhibition, % at 5 µM. 290,000 tested, 0.78% active. AID 1825; in the data active = inhibition above about 22%;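 also: 0% = plate median of test compound wells and 100% = cytotoxic reference compound wells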
# aSyn UTR inh = MLPCN primary screen, SNCA 5' untranslated region. 300,000 tested, 0.82% active. alpha-synuclein 5'UTR reporter, inhibitor activity. inhibition, % (tested at 7.5 µM); in the data active = inhibition above about 60%;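 also: H4 neuroglioblastoma cells stably carrying SNCA 5'UTR luciferase fusion; 0% = DMSO wells and 100% = positive control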
# * = called active by the depositor; u = inconclusive; x = no result given. Only some compounds are listed: those with a hit (about 2.1% of all), similar ones and a draw of the others.
SMILES,KLF5 inh,Ba/F3 V617F tox,APP 5UTR inh,BaF3 parental,IEC-6 cytotox,aSyn UTR inh
COc1ccc(N=C2C(=Nc3ccc(OC)cc3)N(c3ccc(N(C)C)cc3)C(=S)N2c2ccc(OC)cc2)cc1,-25.2,-4.8,1.3,-3.6,1.3,98.6*
CCN1CCN(Cc2ccc(NC(=O)c3ccc(C)c(NC(=O)c4cccc(-c5cn[nH]c(=O)c5)c4)c3)cc2C(F)(F)F)CC1,-9.2,x,x,x,1.7,-7.9
O=C1c2cccnc2C(Nc2ccc(Br)cc2Br)N1Cc1cccs1 (stereo unspecified),-8.3,-0.3,3.2,9.0,-1.7,-16.6
COc1ccc2[nH]c(=O)c(CN(Cc3cccs3)S(=O)(=O)c3cccc4nsnc34)cc2c1,-14.6,-0.8,30.0,6.7,4.9,75.9*
CCCCCCCCCCOC(=O)Cn1c(COc2ccccc2OC)[n+](C)c2ccccc21,24.7,x,x,x,11.7,80.6*
NC(=S)N/N=C1\CC(n2nnn(-c3cccc(Cl)c3)c2=S)C2COC1O2 (stereo unspecified),-21.7,4.3,-6.8,5.7,0.4,-6.4
Cc1ccccc1C(=O)N1CCN(c2ccc(NC(=O)c3ccc4c(c3)OCO4)cc2)CC1,56.4,66.7*,10.7,67.4*,36.0*,u
CCN(CC)c1ccc(S(=O)(=O)N2CCCCC2)cc1NC(=O)CN1C(=O)NC2(CCCC2)C1=O,x,x,x,x,x,18.5
Cc1cc(/C=N/n2cnnc2)c(C)n1-c1ccc(OCc2ccc(Cl)cc2Cl)cc1,57.3,-0.2,50.9*,5.3,-1.5,113.1*
Cc1ccc(NC(=O)/C=N/OCC(=O)NCc2ccccc2Cl)cc1,-24.0,0.2,x,1.5,-0.7,-7.6
O=C(Nc1cccnc1Cl)c1ccc(S(=O)(=O)N2CCCCCC2)cc1,-18.1,-0.1,90.0*,4.3,-1.8,16.4
CCOc1cc(/C=N\NC(N)=O)cc(Br)c1OC(C)C,26.6,1.2,-8.8,3.8,4.1,61.8*
O=c1c2ccc(Cl)cc2nc(-c2cccc(C(F)(F)F)c2)n1O,40.5,59.7*,-5.3,56.2*,-6.2,77.5*
CC(C)c1nnc(NC(=O)c2nc(S(=O)(=O)Cc3ccccc3F)ncc2Cl)s1,-2.0,x,x,x,18.2,-72.1
CCc1ccc(/C=N/NC(=O)c2cc(C3CC3)nc3ccc(Br)cc23)s1,-35.4,-0.5,71.8*,2.3,-2.0,48.6
c1ccc(C[n+]2cccc(-c3ccccc3)c2)cc1,-5.9,65.2*,16.1,63.6*,-5.2,-28.0
CCN(CC)S(=O)(=O)c1ccc(N/N=C(\C)c2ccc(OC)cc2O)nc1,19.7,1.4,x,-2.7,-3.1,78.2*
Oc1[nH]c2ccccc2c1N=Nc1nc(Nc2ccccc2)nc(N2CCOCC2)n1,-16.8,-1.3,x,-12.2,0.6,-2.4
CCC(=O)NC(c1ccccc1OC)c1ccc2cccnc2c1O (stereo unspecified),35.4,60.7*,88.8*,68.2*,19.1,79.9*
CC(C)[C@@H]1CC[C@@H](C)C[C@H]1OC(=O)C[n+]1cc(-c2ccc(Cl)cc2)n2c1CCCCC2,4.4,98.0*,x,85.2*,-2.8,-1.9
Cc1cc(C)cc(NC(=S)N=Nc2c(O)n(C)c3ccc(S(=O)(=O)N4CCOCC4)cc23)c1,-10.8,-0.5,37.5,-1.6,4.2,63.4*
O=C(/C=C/c1ccccc1)NC(=S)NNC(=O)c1cnccn1,-16.8,-2.9,x,6.9,-2.0,86.6*
NS(=O)(=O)c1ccc(CCNC(=O)Cc2cccs2)cc1,-26.9,x,x,x,-1.2,-9.6
O=C1NC(=S)S/C1=C\C=C\c1ccc([N+](=O)[O-])o1,9.9,30.7*,x,8.6,-28.4,x
CCCN(CCC)C(=O)C1CCN(c2cc(C)nc3c(-c4ccc(OC)c(OC)c4)c(C)nn23)CC1,-58.4,-0.1,-10.1,39.5*,0.0,2.0
SMILES,KLF5 inh,Ba/F3 V617F tox,APP 5UTR inh,BaF3 parental,IEC-6 cytotox,aSyn UTR inh
Cc1cccc2sc(N(CCCN(C)C)C(=O)CCc3ccccc3)nc12,6.2,0.2,-11.4,5.5,-6.2,62.2*
COc1ccc(NS(=O)(=O)c2cccc(C(=O)NCc3ccccn3)c2)cc1,x,x,x,x,x,6.9
COc1ccc(C(C)=O)cc1COC(=O)c1ccc(N)c([N+](=O)[O-])c1,1.6,-3.7,6.0,-3.0,30.7*,18.4
O=C(Nc1ccc(N2CCN(C(=O)c3ccco3)CC2)cc1)c1ccc2c(c1)OCO2,0.3,4.5,8.5,6.5,6.5,29.6
CCCCN(C)C(=O)C1CCC(CNS(=O)(=O)c2ccc3c(c2)CC(C)N3C(=O)C2CC2)CC1 (stereo unspecified),-31.4,x,x,x,5.9,27.3
O=C(NCc1cccnc1)c1c[nH]c2cc3c(cc2c1=O)OCCO3,-62.6,27.2*,-79.9,40.9*,9.3,-123.3
CCCOc1ccc(-c2nnc(-c3ccco3)o2)cc1,-68.7,-1.7,-103.6,1.6,-0.8,64.7*
O=C(N=Nc1c(O)[nH]c2ccc(Br)cc12)c1cc(-c2cccs2)nc2ccccc12,-10.8,0.1,27.7,4.0,5.9,81.4*
O=C(COC(=O)c1cccc(Cl)c1)Nc1cc(Cl)ccc1Oc1ccccc1,-7.6,2.5,-21.7,3.7,14.6,-10.4
Cc1cc(C)c(C#N)c(SCC(=O)C2CC2)n1,-7.2,-2.9,x,-0.9,-3.8,-57.8
O=[N+]([O-])c1ccc(C[n+]2cc(-c3ccc(Cl)c(Cl)c3)n3c2CCCCC3)cc1,-28.4,-1.7,x,1.2,5.2,9.3
Cc1ccccc1-c1cnn(-c2cccc([N+](=O)[O-])c2)c1N,-33.0,2.2,-7.7,8.5,-3.6,5.6
S=C(NCCc1ccc(Cl)cc1)NCc1ccccc1,-9.8,x,x,x,-4.3,0.1
Cc1cccc(C)c1N1CCN(S(=O)(=O)N(C)C)CC1,-26.8,1.7,0.2,6.9,-2.5,-17.3
Nc1ccc2oc(-c3cc(Br)ccc3Cl)nc2c1,-17.6,33.1*,46.5*,38.3*,6.1,41.2
COc1ccccc1NS(=O)(=O)c1cccc(C(=O)NC2CCN(Cc3ccccc3)CC2)c1,x,x,x,x,x,83.0*
CC(=O)N(C1=C(N)C(=O)c2ccccc2C1=O)c1ccccc1,-33.5,x,x,x,-3.1,78.2*
CCOc1ccc(-c2cc(CCCC(=O)NCc3ccc(C)cc3)no2)cc1,17.1,1.0,29.5,6.0,-1.2,80.7*
N#C/C(=C\c1ccc([N+](=O)[O-])cc1)c1ccccn1,-144.9,1.1,-25.1,0.5,13.2,-120.9
CC(=O)CSc1nnc(-c2ccc3c(c2)OCO3)o1,-67.5,-0.8,-35.0,4.4,-7.7,-15.2
O=C(Cn1nnc2ccccc21)NNC(=S)NC1CCCCC1,-13.7,-5.0,22.4,4.3,-1.3,-8.9
CCC(=O)NC(c1ccc(C)cc1)c1cc([N+](=O)[O-])c2cccnc2c1O (stereo unspecified),-0.7,3.2,26.1,8.6,1.3,64.0*
CC1(C)CC(=O)C(N=Nc2cc(Cl)c(Cl)c(Cl)c2)=C(O)C1,-10.8,-4.2,5.6,-0.7,-7.8,-9.1
CCC1(c2ccccc2)NC(=O)N(CC(=O)NCc2ccc(C)cc2)C1=O (stereo unspecified),-22.1,x,x,x,4.0,28.9
COc1ccc(OC)c(NC(=O)CS(=O)(=O)Cc2ccccc2)c1,-29.8,x,x,x,1.5,10.6
O=C(/C=C/c1ccco1)Oc1cc(Br)cc(/C=N/NC(=O)c2ccccc2O)c1,-4.9,-4.0,63.7*,0.1,0.8,95.9*
O=C(CN1C(=O)NC2(CCCC2)C1=O)N1CCN(c2ccccc2O)CC1,x,x,x,x,x,1.0
CN(C)CCCN(Cc1ccccc1)C(=S)Nc1cccc(C(F)(F)F)c1,-5.5,-0.6,-12.7,10.4,2.4,16.5

# Screening data from PubChem BioAssay.
